Compound activity deposited in PubChem BioAssay by several laboratories.
The list is not random: actives were taken first. Their share in the collection is about 4.5%.
aSyn UTR inh – MLPCN primary screen, SNCA 5' untranslated region; inhibition, % (tested at 7.5 µM); 300,000 tested, 0.82% active; alpha-synuclein 5'UTR reporter, inhibitor activity; AID 1813; in the data active means inhibition above about 60%;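 further: H4 neuroglioblastoma cells stably carrying SNCA 5'UTR luciferase fusion; 0% = DMSO wells and 100% = positive control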
Gli-Sufu block – Gli-Sufu pathway antagonism | Sufu-KO-LIGHT fibroblasts, Gli luciferase reporter luminescence | inhibition, % at 5 µM | 340,000 tested, 0.74% active;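 active means inhibition above about 55%, limit read from the data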;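 further: 0% = DMSO-treated cells and 100% = wells with medium but no cells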
697 NFkB inh – inhibitors of the PMA/ionomycin-induced NF-kB reporter in 697 B cells | inhibition, % at 4 µM | 697 B-cell NF-kB luciferase reporter, 16 h | 330,000 tested, 0.33% active; in the data active means inhibition above about 35%
Jurkat NFkB inh – lowers PMA/ionomycin-induced NF-kB signal in Jurkat cells; PMA/ionomycin-induced NF-kB luciferase reporter, luminescence; inhibition, % at 4 µM; 330,000 tested, 0.53% active; AID 435003; in the data active means inhibition above about 50%
Mdm2 MdmX PPI – human Mdm2/MdmX binding inhibition; inhibition, % at 8 µM; O15151+Q00987; SaOS-2 split-luciferase Mdm2/MdmX complementation, luminescence; 330,000 tested, 3% active; AID 485346;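 active means inhibition of at least 50% at 8 µM in the primary screen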
Target sequence (O15151 whole entry, looked up): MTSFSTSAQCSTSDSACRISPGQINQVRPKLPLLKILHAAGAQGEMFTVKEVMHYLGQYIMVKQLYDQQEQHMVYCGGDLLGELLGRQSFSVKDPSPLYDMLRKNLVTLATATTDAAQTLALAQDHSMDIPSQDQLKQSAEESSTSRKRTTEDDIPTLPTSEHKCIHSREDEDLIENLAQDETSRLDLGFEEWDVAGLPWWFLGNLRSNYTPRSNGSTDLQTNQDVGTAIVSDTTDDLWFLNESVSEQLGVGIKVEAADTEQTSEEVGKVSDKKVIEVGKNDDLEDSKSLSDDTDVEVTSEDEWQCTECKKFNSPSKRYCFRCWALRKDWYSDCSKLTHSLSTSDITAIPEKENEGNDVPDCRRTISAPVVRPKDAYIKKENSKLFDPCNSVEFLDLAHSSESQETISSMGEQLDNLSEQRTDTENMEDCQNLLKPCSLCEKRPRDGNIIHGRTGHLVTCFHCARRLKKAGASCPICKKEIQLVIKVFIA
Target sequence (Q00987 whole entry, looked up): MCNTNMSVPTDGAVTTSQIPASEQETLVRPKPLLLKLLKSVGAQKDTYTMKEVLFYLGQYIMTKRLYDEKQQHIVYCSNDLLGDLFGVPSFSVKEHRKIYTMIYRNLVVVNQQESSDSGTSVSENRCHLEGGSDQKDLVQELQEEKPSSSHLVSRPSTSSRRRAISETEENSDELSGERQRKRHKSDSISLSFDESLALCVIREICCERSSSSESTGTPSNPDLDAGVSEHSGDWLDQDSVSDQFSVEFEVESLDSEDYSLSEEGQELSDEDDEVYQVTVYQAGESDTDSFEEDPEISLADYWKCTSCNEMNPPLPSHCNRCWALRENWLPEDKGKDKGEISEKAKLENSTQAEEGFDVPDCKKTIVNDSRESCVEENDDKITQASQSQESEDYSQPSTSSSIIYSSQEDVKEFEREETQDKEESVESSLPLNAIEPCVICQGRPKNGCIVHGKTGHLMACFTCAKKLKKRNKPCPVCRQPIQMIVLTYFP
CSC inhib – blocks cancer stem cells; cancer stem cell-like cells viability, luminescence; inhibition, % at 7.5 µM; 300,000 tested, 1.1% active; AID 2717; in the data active means inhibition above about 75%; tested in HMLE shEcad cells
Jurkat NFkB conf – lowers PMA/ionomycin-induced NF-kB signal in Jurkat cells. shares compounds with Jurkat NFkB inh. Jurkat NF-kB luciferase, 16 h. inhibition, % at 4 µM. 2,700 tested, 27% active. AID 435020;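 active means inhibition reaching about 45% at 4 µM in either replicate, limit read from the data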;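 further: plate controls were PMA/ionomycin stimulated DMSO wells for no effect and unstimulated DMSO wells for full effect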
697 NFkB conf – inhibitors of the PMA/ionomycin-induced NF-kB reporter in 697 B cells, retest; 2,000 tested, 35% active; shares compounds with 697 NFkB inh; inhibition, % at 4 µM; 697 B-cell NF-kB luciferase, 16 h; in the data active means inhibition mostly above about 28%, no sharp cut-off; inactive means mostly below about 22%
Mdm2-MdmX conf – confirmation of human Mdm2/MdmX interaction inhibitors. inhibition, % at 8 µM. shares compounds with Mdm2 MdmX PPI. Mdm2-MdmX binding, luminescent assay. 10,000 tested, 55% active; in the data active means inhibition above about 40%
FLuc counter – counter-screen for Mdm2/MdmX inhibitors: full-length luciferase; shares compounds with Mdm2 MdmX PPI; SaOS-2 full-length luciferase counterscreen, luminescence; inhibition, % at 8 µM; 6,200 tested, 77% active; AID 504607;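 active means mean inhibition at 8 µM reaching about 37%, which flags the compound as non-specific, limit read from the data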;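 further: p53-null SaOS-2 cells with luciferase driven by a doxycycline-inducible promoter; compound on cells about two nights before reading with doxycycline added after day one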
The depositor's hits bear a star; i = inactive; nt = not tested or not shown.

SMILES | aSyn UTR inh | Gli-Sufu block | 697 NFkB inh | Jurkat NFkB inh | Mdm2 MdmX PPI | CSC inhib | Jurkat NFkB conf | Mdm2-MdmX conf | FLuc counter | others
CCN(CC)c1ccc(/C=N/NC(=O)c2nnn(-c3nonc3N)c2C(C)C)c(O)c1 | 92* | 92* | -6 | 63* | 72* | 10 | 50* | 88* | 16
O=C(Nc1ccon1)c1cc2c(s1)CCCC2 | -113 | -81 | -13 | -157 | -155 | 4 | -84 | nt | nt
CCN(CC)c1ccc(/C=N/N=C(N)N)c(O)c1 | 87* | -2 | 16 | 77* | 62* | 66 | -6 | 52* | 83*
Cc1ccnc(NC(=O)Nc2ccc(Br)cc2Cl)c1 | -28 | -48 | -225 | -157 | -94 | -9 | -101 | nt | nt
COC(=O)c1cnc(SCc2ccc([N+](=O)[O-])cc2)n1C | 2 | 2 | -16 | -7 | -32 | -10 | nt | nt | nt
O=c1c2ccccc2oc2cc(NCCCn3ccnc3)ccc12 | -45 | -71 | -218 | -178 | -185 | 38 | -84 | nt | nt
CC(=O)NN(O)C1N(C)C(=O)N(Cc2ccccc2)C1(C)C (stereo not drawn) | -7 | 5 | 5 | -13 | -17 | -9 | nt | nt | nt
COc1cc(C(=O)N2CCN(c3ccc(C)cc3C)CC2)cc(OC)c1OC | 28 | 19 | -93 | 63* | 58* | 60 | 21 | 47* | 44*
N=c1c(C(=O)NC2CCCCC2)cc2c(=O)n3ccccc3nc2n1CCc1ccccc1 | -40 | 34 | 4 | 58* | 94* | -4 | -51 | 97* | 17
CC1CCCN(c2ccc([N+](=O)[O-])cc2C(=O)c2ccccc2)C1 (stereo not drawn) | 84* | 44 | 35* | 51* | 65* | 57 | 40 | 55* | 99* | 697 NFkB conf=30*
CSc1ccccc1NC(=O)CN(C)C(C)C(=O)NCc1ccc2c(c1)OCO2 (stereo not drawn) | nt | -6 | 5 | -2 | -5 | -11 | nt | nt | nt
Cc1cccc(C(=O)OCC(=O)c2ccc3c(c2)OCO3)c1O | -153 | -111 | -42 | -100 | -141 | -9 | nt | nt | nt
COc1ccc(S(=O)(=O)NCCOc2cccc3cccnc23)cc1OC | 3 | -3 | 0 | 10 | -3 | nt | nt | nt | nt
O=C(Nc1nc2ccc(S(=O)(=O)N3CCCC3)cc2s1)C1CCCCC1 | 72* | 27 | -20 | 62* | 66* | 58 | 58* | 57* | 70*
Cc1nn(C)c(C)c1N1C(=O)c2cccc3c(N)ccc(c23)C1=O | nt | -3 | nt | nt | nt | -5 | nt | nt | nt
Cc1ccc2nc(SCC(=O)Nc3cc(C(F)(F)F)ccc3N3CCOCC3)[nH]c2c1 | 96* | -3 | -47 | 52* | 84* | 62 | 56* | 65* | 91*
CCCCOC(=O)Nc1nc(C)c(C(=O)OCC)s1 | -61 | -37 | -11 | 5 | -34 | 6 | nt | nt | nt
Cc1c(C(=O)Nc2cccc([N+](=O)[O-])c2)csc1-c1ccccc1 | -130 | -192 | i | -419 | 45 | 14 | -193 | nt | nt | 697 NFkB conf=i
Cn1cccc1-c1cc(C(=O)N/N=C/c2ccc([N+](=O)[O-])cc2)[nH]n1 | 21 | 2 | 22 | -15 | 41 | 9 | nt | nt | nt
COc1ccccc1CNS(=O)(=O)c1ccc(-c2cnc(C3CC3)o2)cc1 | 61 | 36 | -54 | 51* | 54* | 65 | 50* | 55* | 66*
O=C(c1ccccc1)c1nn(-c2ccc(Cl)cc2)c(=O)cc1C(F)(F)F | -219 | 12 | -131 | 98* | 95* | 108* | 80* | 78* | 56*
O=C(CN1N=C(c2ccc(Cl)cc2)CCC1=O)NCCN1CCc2ccccc2C1 | 14 | 12 | 11 | 10 | 6 | 9 | nt | nt | nt
COc1cccc(C(=O)NCC(c2ccco2)N2CCOCC2)c1 (stereo not drawn) | 9 | -3 | -4 | -3 | 7 | -4 | nt | nt | nt
Cc1c(C)c2ccc(OCC(=O)Nc3ccccn3)c(C)c2oc1=O | 110* | 51 | 9 | 91* | 88* | 38 | 94* | 90* | 52*
OC(c1cc(-c2ccc(C(F)(F)F)cc2)nc(C(F)(F)F)c1)C1CCCCN1 (stereo not drawn) | 103* | -26 | -22 | 52* | 96* | 104* | 18 | 98* | 52*
SMILES | aSyn UTR inh | Gli-Sufu block | 697 NFkB inh | Jurkat NFkB inh | Mdm2 MdmX PPI | CSC inhib | Jurkat NFkB conf | Mdm2-MdmX conf | FLuc counter | others
O=C(CSc1nnc(-c2csc3c2CCCC3)o1)Nc1ccccc1 | 38 | -67 | -212 | -173 | -95 | 16 | -126 | nt | nt
Cc1ccc(C(=O)c2cc([N+](=O)[O-])ccc2N2CCCCC2)cc1 | 81* | 48 | 32 | 56* | 53* | 56 | 53* | 65* | 96*
COc1cc(-c2noc(C)c2-c2ccc(N(C)C)nc2)cc(OC)c1OC | 47 | 53 | -97 | 71* | 86* | 70 | 58* | 79* | 88*
COc1ccc(Br)cc1/C=C/C(=O)Nc1ccc(C)cc1 | -86 | 10 | 29 | -15 | 1 | 69 | nt | nt | nt
CSc1ccc(S(=O)(=O)NCC(=O)OCC(=O)N2CCCC2=O)cc1[N+](=O)[O-] | -4 | -17 | 14 | 18 | 30 | -11 | nt | nt | nt
COc1cc(C(=O)Nc2ccc3c(c2)ncn3C)cc(OC)c1OC | 25 | nt | -53 | 52* | 55* | 54 | 37 | 55* | 58*
COc1cc(NC(=O)c2ccc(=O)[nH]n2)cc(OC)c1OC | 18 | 3 | -9 | -5 | 8 | -6 | nt | nt | nt
O=C(Nc1cc(F)ccc1F)N1CCN(c2ccnc3cc(Cl)ccc23)CC1 | 33 | 21 | 22 | 8 | 23 | 1 | nt | nt | nt
C=CCSc1nc2ccccc2n1C(=O)/C=C/c1cc(OC)c(OC)c(OC)c1 | -172 | 48 | -64 | 64* | 100* | nt | 40 | 95* | 3
O=c1c(Cl)c(NCc2ccco2)cnn1C12CC3CC(CC(C3)C1)C2 | 13 | 7 | 11 | -4 | 15 | -2 | nt | nt | nt
CN=c1scc(-c2ccccc2F)n1/N=C/c1ccc[nH]1 | 83* | 86* | 36* | 70* | 94* | 32 | 75* | 98* | 21 | 697 NFkB conf=42*
Cc1ccc(NC(=S)NNC(=S)Nc2ccc(C)cc2C)cc1 | 113* | 17 | -7 | 66* | 71* | 4 | -18 | 52* | 94*
CC1(C)Cc2c(cnn2-c2ccccc2)C(NC(=O)CCN2CCCC2=O)C1 (stereo not drawn) | 0 | 2 | 0 | 17 | -2 | 13 | nt | nt | nt
COc1cc(N/N=C/c2ccc(N(C)C)cc2)ncn1 | 24 | -148 | -234 | -155 | -133 | 4 | -93 | nt | nt
CCc1ccc(N2C(=O)C(Cl)=C(Nc3ccc(C(=O)N4CCCC4)cc3)C2=O)cc1 | nt | 2 | -117 | 83* | 95* | nt | 88* | 95* | 39*
